Data from PubChem BioAssay AID588343 (Broad Institute, 2011).
Screen size: about 1,200 compounds; about 650 (54%) were called active. Inconclusive results (about 5%) are left out.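 Rule for the calls: active = signal-lowering curve whose fitted half-maximal concentration is at or below ten times the top valid dose tested; inconclusive = flat curve with 30 to 70% inhibition, or poor fit; inactive = signal increase, flat within 30%, or potency beyond limit.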 The set was probably picked from earlier hits. Not all results are given here. Entries with a potency or affinity are not part of this list.

Assay: EBV LMP1 TES2 canonical NF-kB signalling blockers – cell-based, HEK293, luciferase, cherry-pick, dose response (AID 588343)
Conditions: HEK293 LMP1 TES2 NF-kB luciferase reporter, 16 h; series mostly up to 35 µM

SMILES	outcome
CCON1C(=O)C2(CCCCC2)C(=O)C12C=CCCC2 (stereo not given)	inactive
CCN(CC)c1ccc(NC(=O)c2cccc(F)c2)c(C)c1	inactive
CCOC(=O)CCSc1nc(N2CCOCC2)c2c(c1C#N)CC(C)(C)OC2	inactive
CSc1nc(C)nc2c1c(=O)n(C)c(=O)n2C	inactive
COCCn1c(SCc2ccc(C(=O)OC)o2)nnc1-c1c[nH]c2ccccc12	inactive
CCOc1ccc(NC(=O)CCc2nnc3ccc(N4CCC5(CC4)OCCO5)nn23)cc1	inactive
COc1ccc(C2CC(C(F)(F)F)n3ncc(C(=O)NCc4cccnc4)c3N2)cc1OC (stereo not given)	inactive
CCCCCC(=O)NC(=S)Nc1ccc(Br)cc1C	inactive
CC(CNC1CCCCC1)OC(=O)c1ccccc1 (stereo not given)	inactive
CCC(=O)NC(=S)Nc1ccccc1C(F)(F)F	inactive
CCN(C(=O)c1cccc(NC(=O)c2ccccc2)c1)C1CCCCC1	inactive
COc1ccc(C(=O)N(CN2CCCC2=O)c2cc(C)on2)cc1OC	inactive
O=C1OCC2=C1C(c1ccc3c(c1)OCO3)c1cc3c(cc1O2)OCO3 (stereo not given)	inactive
CNC1(C)[C@H]2CC[C@H](C2)C1(C)C (stereo not given in full)	inactive
Cc1ccc(NC(=O)/C=N/OCC(=O)NCc2ccccc2Cl)cc1	inactive
COCC(=O)N(C)c1nnc(-c2ccccn2)s1	inactive
Cc1cc(C)cc(C(=O)NCCC(=O)NCc2cc(=O)n(C)c(=O)n2C)c1	inactive
CCOCCCNC(=O)CN1C(=O)/C(=C\c2ccc(C)cc2)Sc2ccccc21	inactive
Cc1ccc(S(=O)(=O)N2CCC[C@H]2C(=O)Nc2ccccc2C)cc1	inactive
CCN(C(=O)c1cc(OC)c(OC)c(OC)c1)C1CCCCC1	inactive
C[C@]12CC[C@@H]3c4ccc(OS(=O)(=O)O)cc4CC[C@H]3[C@@H]1CCC2=O	inactive
O=c1c([N+](=O)[O-])cn(Cc2ccccc2)c(=O)n1Cc1ccccc1	inactive
C[C@@]12C(=O)N(Cc3ccccc3)CC(=O)N1[C@H](/C=C/c1ccccc1)[C@@H]1C(=O)N(c3ccccc3)C(=O)[C@@H]12	inactive
O=c1cc(-c2ccccc2)[nH]c2ccc(F)cc12	inactive
O=C(C1CC1)N1N=C(c2ccc(Br)cc2)CC1(O)C(F)(F)F (stereo not given)	inactive
COc1cc(OC)cc(-c2c(C#Cc3ccsc3)c3cc(-c4cc(OC)c(OC)c(OC)c4)ccc3n2C)c1	inactive
CCCc1nc(SCC(=O)NCc2ccco2)c2c(=O)n(C)c(=O)n(C)c2n1	inactive
Cc1cccn2c(=O)c(C=NCCO)c(NCc3ccco3)nc12	inactive
Cc1cccc(Nc2nc(Cl)ncc2F)c1C	inactive
COc1ccccc1C=NN=Cc1ccccc1O	inactive
